# Data published in PubChem BioAssay (NCATS).
# Several values for one entry are separate records, joined by “and”; a condition that tells them apart may be missing. Equal entries are not always repeated. Values without a mark were called inactive. Records with an inconclusive call do not appear. Where a call stands in place of a potency, no number is given. Activity calls are given as the source filed them. Calls come from the whole dose curve; as a rule, active = well fitted curve in the direction sought with a large enough effect; inconclusive = small, poorly fitted or top-dose-only effect, or another doubt; inactive = no such curve, though single readings can be large; an effect the other way counts as inactive or inconclusive.
# Key:
# [1] = Primary qHTS for inhibitors of nuclear receptor binding SET domain protein 2 (NSD2) in an isogenic RCH-ACV NSD2 p.E1099K mutant (9B) (AID 1645876); note: nearly all actives have a fitted effect of over 70% in size; note: potency is the fitted concentration of half-maximal effect
# [2] = Primary qHTS for inhibitors of nuclear receptor binding SET domain protein 2 (NSD2) in an RCH-ACV wild type WT cells (2C) (AID 1645877); note: nearly all actives have a fitted effect of over 70% in size; note: potency is the fitted concentration of half-maximal effect
# [3] = target: Glutathione peroxidase 1 (Homo sapiens) (UniProt P07203); assay: Primary qHTS Assay for Inhibitors of Recombinant Selenoprotein Glutathione Peroxidase 1 (GPX1) (AID 1845191); note: nearly all actives have a fitted effect of over 65% in size
# Procedure, shortened: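 10 nM GPX1 + cpd, 30 min RT; start w/ 1 mM GSH, 0.5 mM cumene hydroperoxide, 0.5 mM NADPH, 100 nM GR, 0.01% BSA; buffer 50 mM Tris-HCl pH 7.5, 2 mM EDTA, 150 mM NaCl; Fl 340/450, 0 & 15 min.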
# [4] = target: Phospholipid hydroperoxide glutathione peroxidase GPX4 (Homo sapiens) (UniProt P36969); assay: Primary qHTS Assay for Inhibitors of Recombinant Selenoprotein Glutathione Peroxidase 4 (GPX4) (AID 1845192); note: nearly all actives have a fitted effect of over 65% in size; for activity change, negative = inhibition: series mostly up to about 50 µM
# Procedure, shortened: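 NADPH consumption, followed by fluorescence at 340/450 nm between 0 and 15 min, reports GPX4 activity via coupled glutathione reductase (100 nM). Enzyme 200 nM was pre-exposed to compound 30 min; 0.5 mM cumene hydroperoxide and 1 mM GSH served as substrates.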
# [5] = target: Luciferin 4-monooxygenase (Photinus pyralis) (UniProt P08659); assay: Primary firefly luciferase (FLuc) qHTS assay for identification of artifact compounds. (AID 1845220); note: nearly all actives have a fitted effect of over 60% in size; for activity change, negative = inhibition: series mostly up to about 54 µM
# Procedure, shortened: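 Compounds sat 15 min at room temperature with 10 uM luciferin and 10 uM ATP (pH 7.6 Tris acetate). Firefly luciferase (10 nM final) was then added, and luminescence was read 5 min later. Data normalized to no-enzyme and DMSO controls were Hill-fitted.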
# [6] = Primary fluorescence-based thiol-reactive (MSTI) qHTS assay for identification of artifact compounds. (AID 1845221); note: nearly all actives have a fitted effect of over 65% in size; note: potency is the fitted concentration of half-maximal effect
# Procedure, shortened: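 One-hour, room-temperature, dark incubation of compound with 4 uM MSTI in PBS (pH 7.4, 2% DMSO) precedes a fluorescence read at 525 nm excitation, 598 nm emission; Hill-equation fitting yields concentration-response values.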
# [7] = tested on: Nanoluciferase (engineered Oplophorus gracilirostris luciferase); assay: Primary Nanoluciferase (NLuc) qHTS assay for identification of artifact compounds. (AID 1845222); note: series mostly up to about 54 µM
# Procedure, shortened: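 Luminescence from secreted NLuc (filtered, 1:55-diluted S16 cell medium) read 5 min after Nano-Glo substrate; compounds preincubated 15 min, RT. Hill fits of inhibition normalized to DMSO and no-enzyme.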
# Chain of Glutathione peroxidase 1 (Homo sapiens) (P07203 whole entry, looked up): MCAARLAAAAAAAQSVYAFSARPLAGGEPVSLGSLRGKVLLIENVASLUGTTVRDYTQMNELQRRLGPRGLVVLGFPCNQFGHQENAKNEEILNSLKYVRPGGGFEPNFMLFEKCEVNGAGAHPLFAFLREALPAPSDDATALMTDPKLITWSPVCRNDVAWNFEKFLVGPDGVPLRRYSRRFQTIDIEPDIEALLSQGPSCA
# Chain of Phospholipid hydroperoxide glutathione peroxidase GPX4 (Homo sapiens) (P36969 whole entry, looked up): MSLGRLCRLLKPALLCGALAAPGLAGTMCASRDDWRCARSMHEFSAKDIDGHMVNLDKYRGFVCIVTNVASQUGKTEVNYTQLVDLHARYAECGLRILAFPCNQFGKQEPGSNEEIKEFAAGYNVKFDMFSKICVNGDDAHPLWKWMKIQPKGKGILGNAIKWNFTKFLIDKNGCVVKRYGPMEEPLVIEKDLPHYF
SMILES,Potency [1],Potency [2],Potency [3],Potency [4],Potency [5],Potency [6],Potency [7],"activity change, negative = inhibition [4]"
Cc1cc(Nc2cc(NC(=O)c3c(Cl)cccc3Cl)ccn2)nc(N)n1,0.417 µM (active),0.291 µM (active),inactive,inactive,,,,
COc1ccc(C(=O)CC2(O)C(=O)Nc3c(Cl)ccc(Cl)c32)cc1 (stereo not drawn),2.58 µM (active),1.83 µM (active),inactive,inactive,inactive,inactive,inactive,
Cn1cncc1[C@@](N)(c1ccc(Cl)cc1)c1ccc2c(c1)c(-c1cccc(Cl)c1)cc(=O)n2C,inactive,inactive,inactive,inactive,,,,
CNC(=O)c1c(F)cccc1Nc1nc(Nc2cc3c(cc2OC)CCN3C(=O)CN(C)C)nc2[nH]ccc12,5.15 µM (active) and 7.42 µM (active),3.25 µM (active) and 5.9 µM (active),inactive,inactive,inactive,1.06 µM (active),inactive,
C#Cc1cccc(Nc2ncnc3cc(OC)c(OCCCCCCC(=O)NO)cc23)c1,515 nM (active) and 590 nM (active),230 nM (active) and 296 nM (active),inactive,inactive,inactive,inactive,inactive,
CCN1CCN(CC(=O)Nc2ccc(-c3cccc4c(=O)cc(N5CCOCC5)oc34)c3sc4ccccc4c23)CC1,66.8 nM (active) and 257 nM (active),94.4 nM (active) and 257 nM (active),inactive,inactive,,,,
COc1cc(C(C)C)c2c(c1)S(=O)(=O)N(COc1cc(=O)n3cccc(OCCN4CCCCC4)c3n1)C2=O,14.8 µM (active),10.5 µM (active),inactive,inactive,,,,
CN1CCN(c2cc(C(=O)Nc3ccc4c(c3)-c3c(c(C(N)=O)nn3-c3ccc(F)cc3)CC4)c(Cl)cn2)CC1,7.42 µM (active),8.33 µM (active),inactive,inactive,,,,
O=C(Nc1nc2cccc(-c3ccc(CN4CCS(=O)(=O)CC4)cc3)n2n1)C1CC1,14.5 µM (active) and 14.8 µM (active),18.3 µM (active) and 9.34 µM (active),inactive,inactive,inactive,inactive,inactive,
CCCCCCCCCC(=O)N[C@@H](Cc1c[nH]c2ccccc12)C(=O)N[C@H](CC(N)=O)C(=O)N[C@@H](CC(=O)O)C(=O)N[C@@H]1C(=O)NCC(=O)N[C@@H](CCCN)C(=O)N[C@@H](CC(=O)O)C(=O)N[C@H](C)C(=O)N[C@@H](CC(=O)O)C(=O)NCC(=O)N[C@H](CO)C(=O)N[C@@H]([C@@H](C)CC(=O)O)C(=O)N[C@@H](CC(=O)c2ccccc2N)C(=O)O[C@@H]1C,inactive,inactive,inactive,inactive,inactive,inactive,inactive,
Cc1cc(C(=O)N2CCN(c3cccc(Cl)c3)CC2)n(-c2ccccc2)n1,2.09 µM (active),1.32 µM (active),inactive,inactive,inactive,inactive,inactive,
Cc1ccc(C(=O)Nc2cccc(C(F)(F)F)c2)cc1-c1ccc2nc(NCCN3CCOCC3)ncc2c1,1.45 µM (active) and 2.63 µM (active),1.83 µM (active) and 4.17 µM (active),inactive,inactive,inactive,inactive,inactive,
Cn1cc(-c2ccncc2)c(-c2ccc(OCc3ccc4ccccc4n3)cc2)n1,12.9 µM (active),14.5 µM (active),inactive,inactive,inactive,inactive,inactive,
CC(C)c1cc(C(=O)N2Cc3ccc(CN4CCN(C)CC4)cc3C2)c(O)cc1O,115 nM (active) and 148 nM (active),129 nM (active) and 166 nM (active),inactive,inactive,inactive,inactive,inactive,
O=C(CCCCCCC(=O)Nc1ccc([C@H]2O[C@@H](CSc3nc(-c4ccccc4)c(-c4ccccc4)o3)C[C@@H](c3ccc(CO)cc3)O2)cc1)NO,2.58 µM (active) and 4.28 µM (active),2.58 µM (active) and 4.28 µM (active),inactive,,inactive,inactive,inactive,-22.8% [at 9.73 µM]
Cc1cn2c(-c3cn[nH]c3)cnc2c(Nc2ccc(C(=O)N3CCNCC3)cc2F)n1,9.16 µM (active),12.9 µM (active),inactive,inactive,inactive,inactive,inactive,
Nc1nc(Nc2ccc(S(N)(=O)=O)cc2)nn1C(=O)c1c(F)cccc1F,1.63 µM (active) and 2.35 µM (active),1.63 µM (active) and 1.86 µM (active),inactive,inactive,inactive,inactive,inactive,
C=CC(=O)Nc1cccc(Oc2nc(Nc3ccc(N4CCN(C)CC4)cc3OC)ncc2Cl)c1,5.15 µM (active) and 8.33 µM (active),5.15 µM (active) and 8.33 µM (active),inactive,inactive,inactive,2.67 µM (active),inactive,
Cc1cnc(Nc2ccc(F)cc2Cl)nc1-c1c[nH]c(C(=O)N[C@H](CO)c2cccc(Cl)c2)c1,2.9 µM (active) and 18.6 µM (active),3.65 µM (active) and 14.8 µM (active),inactive,inactive,inactive,inactive,inactive,
